PubChem BioAssay (Tox21)
Inconclusive results are not listed. The source made the active and inactive calls. Calls follow the shape of the full dose curve.

Experiments:
[1] = target: Acetylcholinesterase (Homo sapiens) (UniProt P22303); experiment: Acetylcholinesterase (AChE) small molecule antagonists: colormetric cell-based qHTS assay (AID 1347395); also: nearly all actives have a fitted effect of over 30% in size
In short: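 Cells (SH-SY5Y, 2,000 per well) are seeded and left overnight at 37 C. Compound is added for 30 min, then DTNB and acetylthiocholine for a further 90 min at 37 C before absorbance-based thiocholine detection.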

[2] = target: Acetylcholinesterase (Homo sapiens) (UniProt P22303); experiment: Acetylcholinesterase (AChE) small molecule antagonists: enzyme-based qHTS assay (AID 1347397); conditions: Potency: AChE enzyme activity inhibition; outcome: AChE enzyme activity inhibition; also: nearly all actives have a fitted effect of over 55% in size
In short: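 Tox21 library chemicals are tested in qHTS format against recombinant human AChE. The enzyme, dispensed at 50 mU/mL, sits with compound for 30 min at room temperature. A DTNB–acetylthiocholine cocktail follows, and colour is read after 10 min.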

[3] = target: Acetylcholinesterase (Homo sapiens) (UniProt P22303); experiment: Acetylcholinesterase (AChE) small molecule antagonists: fluorescence cell-based qHTS assay (AID 1347398); conditions: Potency: AChE activity; outcome: AChE activity; also: nearly all actives have a fitted effect of over 50% in size
In short: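 Cellular AChE inhibition: SH-SY5Y cells treated with test chemical for 30 min at 37 C, then acetylthiocholine hydrolysis followed over 40 min at room temperature via thiocholine-reactive Thiolite Green fluorescence (490/520 nm).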

[4] = target: Acetylcholinesterase (Homo sapiens) (UniProt P22303); experiment: Acetylcholinesterase (AChE) small molecule antagonists: enzyme-based qHTS assay with human liver microsomes (AID 1347399); conditions: Potency: qHTS inhibition; outcome: qHTS inhibition; also: nearly all actives have a fitted effect of over 60% in size
In short: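 Recombinant human AChE (50 mU/mL in the enzyme mix) and human liver microsomes (0.25 mg/mL final) were preincubated with compound and NADPH (0.25 mg/mL final) for 30 min at 37 C. Acetylthiocholine/DTNB was then added; thiocholine was read colorimetrically after 10 min at room temperature.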

Measured: Potency

Acetylcholinesterase (Homo sapiens), sequence (P22303 whole entry, looked up): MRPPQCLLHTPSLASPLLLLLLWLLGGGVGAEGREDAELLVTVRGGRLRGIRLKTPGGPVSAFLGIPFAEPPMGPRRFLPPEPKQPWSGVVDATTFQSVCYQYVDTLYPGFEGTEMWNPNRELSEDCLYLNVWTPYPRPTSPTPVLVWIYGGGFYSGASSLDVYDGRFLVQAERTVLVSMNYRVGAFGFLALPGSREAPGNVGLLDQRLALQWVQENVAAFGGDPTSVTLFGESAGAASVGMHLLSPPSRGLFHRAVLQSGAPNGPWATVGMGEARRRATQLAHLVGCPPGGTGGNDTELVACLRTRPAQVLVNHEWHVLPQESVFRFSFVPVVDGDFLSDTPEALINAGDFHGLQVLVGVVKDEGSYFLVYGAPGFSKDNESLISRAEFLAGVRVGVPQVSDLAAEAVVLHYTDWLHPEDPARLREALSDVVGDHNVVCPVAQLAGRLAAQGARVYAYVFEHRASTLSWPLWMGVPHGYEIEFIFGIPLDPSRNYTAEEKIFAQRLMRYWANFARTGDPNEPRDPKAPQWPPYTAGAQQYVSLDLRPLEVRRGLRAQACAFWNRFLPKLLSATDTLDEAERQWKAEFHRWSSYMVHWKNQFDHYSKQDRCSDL

OC[C@H]1O[C@@H](O[C@@H]2[C@@H](CO)O[C@](O)(CO)[C@H]2O)[C@H](O)[C@@H](O)[C@H]1O
inactive: all assays above

O=C(O)c1ccc(CO)o1
inactive: all assays above

Cc1cccc(Br)c1
inactive: all assays above

CC(=O)NO
inactive: all assays above

O=Cc1ccc(F)cc1
inactive: all assays above

CC(=O)CCc1ccc(O)cc1
inactive: all assays above

CC(C)(C)c1cc(CCC(=O)OCCSCCOC(=O)CCc2cc(C(C)(C)C)c(O)c(C(C)(C)C)c2)cc(C(C)(C)C)c1O
inactive: all assays above

CC1=C(CC=O)C(C)(C)CCC1
inactive: all assays above

CCOC(=O)c1ccccc1O
inactive: all assays above

Cc1c[nH]c(=S)[nH]c1=O
inactive: all assays above

CC(C)CCOC(=O)c1ccc(N(C)C)cc1
inactive: all assays above

O=[N+]([O-])c1ccc(Cl)cc1Cl
inactive: all assays above

O=C(N/N=C/c1ccccc1O)c1ccncc1
inactive: all assays above

C=C(C)C(=O)OCCCC
inactive: all assays above

C=CN1CCCCCC1=O
inactive: all assays above

CC[N+]1(CC)CCC(=C(c2ccccc2)c2ccccc2)C1C (centres undefined)
inactive: all assays above
